The text below walks through data of ChEMBL document CHEMBL3988442, “University of Dundee, Small-Polar-MMV Screening Library” (2021).

This experiment concerns the target AMP-activated protein kinase, AMPK (Homo sapiens) (UniProt P54646+O43741+P54619+Q9UGJ0+Q9Y478+Q13131+Q9UGI9). Put plainly: AMP-dependent Kinase enzyme assay. An in vitro enzyme assay that detects ADP turnover that is directly proportional to AMPK activity. This uses naive AMPK that is activated during the assay with MK-8722. In kind it is functional. More on the design: scale not given: direction of the effect not stated beside the values. Conditions: 30 µM.
Turning to `O=C(NCCc1c[nH]cn1)c1ccccc1C1CCNC1` (stereo not given), the Percent Effect is -4.12%.
The value for `COc1ccc(Cl)cc1CN(C)C(=O)CN1C(=O)CCC1C` (stereo not given) was 6.65%; that for `CC(C)NC(=O)[C@H]1CN(Cc2ccccc2)C[C@@H]1C(=O)c1ccccc1` was 7.87%.
Turning to `CC(=O)Nc1cccc(-c2ccccc2CCN)c1`, the Percent Effect is 4.86%.
For the molecule `Cn1cc(C2=CCN(CCCC(=O)Nc3ccc(C#N)cc3)CC2)cn1`, the Percent Effect is 7.78%.
For `Cc1cc(Cl)ccc1C(=O)C1CCCN(Cc2cnc(N(C)C)s2)C1` (stereo not given), the Percent Effect worked out at 3.99%.
With `Cc1ccc(NC(=O)CNC(C)Cc2ccsc2)cc1F` (stereo not given), the Percent Effect was -6.2%.
With `O=C(C1CCOCC1)N1C[C@H]2CC[C@@H]1CN(Cc1ccncc1)C2`, the Percent Effect is 0.59%.
Regarding `CCc1nnc(NC(=O)CCN2CC=C(c3cnn(C)c3)CC2)s1`, the Percent Effect came to 7.71%.
On to `Cc1nn(C)c2nc(N3CCCCC3c3cccnc3)sc12` (stereo not given), for which the Percent Effect is -3.14%.
Take `CC(C)c1ccccc1OCCNC(=O)N1CCC2(CC1)OCCO2`: the Percent Effect is -2.79%.
`CCc1cccnc1NCc1cnc(N2CCOCC2)nc1`: the Percent Effect turned out to be 22.9%.
Consider `CC1CN(C)CCN1C(=O)Cc1cc(Cl)c2c(c1)OCCO2` (stereo not given), for which the Percent Effect stood at 1.93%.
As to `CCOCCC(=O)N1C[C@H]2CC[C@@H]1CN(Cc1ccncc1)C2`, the Percent Effect was 3.36%.
Regarding `COc1ncnc(N)c1CNCCc1ccccc1`, the Percent Effect is -4.78%.
Take `CCNC(=O)[C@@H]1CN(Cc2ccccc2)C[C@H]1C(=O)c1ccc(F)cc1`: the Percent Effect is 15.1%.
In the case of `Cn1ncc2c(NC3CN4CCC3CC4)nc(-c3ccncc3)nc21` (stereo not given) it was 5.93%; in that of `CCc1ccc(OCC(=O)N2CCN(CC)CC2)cc1`, -0.678%.
As to `Cc1cc(C)c2[nH]c(C)c(CC(=O)N(C)CCN(C)C)c2c1`, the Percent Effect amounted to 3.2%.
In the case of `CC(C)c1cc(N2CCC3(CC2)CN(C)CCN3C)ncn1`, the Percent Effect is -4.27%.
